Compound activity (PubChem)
Only a selection was taken, and hits are over-represented in it overall.
Tg IFNy HTS – T. gondii growth inhibition with IFN-gamma, primary screen, cell-based; Toxoplasma gondii growth in IFN-gamma-treated host cells; hits give low values; activity change, negative = inhibition, % (concentration not given with the values); actives 3.8% (n = 69,000); in the data active means activity change below about -70%, passing the limit was not always enough;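 further: host cells are HeLa cells infected with Toxoplasma gondii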
An asterisk follows results filed as active; ! = not confirmed by another sample.

SMILES	Tg IFNy HTS
O=C(c1cccc(F)c1)N1CCc2c([nH]c3ccccc23)C1c1ccc(F)cc1 (centres undefined)	141
Cc1ccc(CN(Cc2ccncc2)Cc2cnc(N3CCCCC3)nc2)cc1	39
CC(c1cccc(-c2ccc[nH]c2=O)c1)N1CCCC1 (centres undefined)	3
COc1ccc(-c2nnc(-c3nc(Nc4c(Cl)cc(OC)cc4OC)c4ccccc4n3)o2)cc1	65
Cc1cc(C(=O)NCc2ccc(S(=O)(=O)N(C)C)cc2)nc(N2CCCCC2)n1	-43
O=C(O)CCc1ccc(NCc2cccc(Oc3ccccc3)c2)cc1	14
OCC1OC(n2cnc3c(NC4CCCC4)nc(Cl)nc32)C(O)C1O (centres undefined)	2
Cc1cnc(CNC(=O)c2nc(-c3cn(Cc4ccccc4)c(C)n3)n3ccccc23)cn1	-2
CCOCCN1C[C@H]2COC[C@@H](C(=O)N3CCCO3)[C@H]2C1	-26
CC1CCc2onc(C(=O)N3CCn4cc(C(F)(F)F)nc4C3)c2C1 (centres undefined)	-13
O=C(N1CCC(n2cnc3cccnc32)CC1)N1c2ccccc2Sc2ccccc21	-11
O=C(NCCc1csc(-c2ccccc2)n1)C1CCN(C(=O)c2ccc(F)c(Cl)c2)CC1	-50
COCCN1C(=O)CCc2cc(NS(=O)(=O)c3ccc4c(c3)OCCO4)ccc21	88
O=C1OCCN1/N=C/c1ccc([N+](=O)[O-])o1	-19
CCCC#Cc1ccc2c(c1)O[C@H](CN(C)Cc1ccccn1)[C@H](C)CN([C@@H](C)CO)S2(=O)=O	-94*
C[C@H]1CCCCO[C@@H](CN(C)Cc2ccncc2)[C@@H](C)CN([C@@H](C)CO)C(=O)c2cc(NS(=O)(=O)c3ccc(Cl)cc3)ccc2O1	-65
O=C(c1c(F)cccc1F)N1CCOC(c2ccc(Cl)cc2)C1 (centres undefined)	-79*
COc1ccc(-c2cc3c(=O)n(Cc4nc(-c5ccccc5C)oc4C)ccn3n2)cc1	-3
CC(=O)c1cc(CN2CCCC2c2nc3ccc(C)cc3[nH]2)cs1 (centres undefined)	16
Cc1cc(C)n(Cc2c(C(=O)Nc3ccc4nc(C(C)C)sc4c3)noc2C)n1	-31
CCCNC(=O)c1ccc(-c2nc(CN3CCc4ccccc43)c(C)o2)cc1	4
CN1CCN(c2ccc(OC(F)(F)F)c(Nc3ncc4c(n3)-c3c(c(C(N)=O)nn3CCO)CC4)c2)CC1	-81*
Cc1ccc(-c2nc(CN3CCN(C(=O)Nc4cc(C)cc(C)c4)CC3)c(C)o2)cc1	2
CN1C[C@@H]2C3(CCN(S(=O)(=O)C4CC4)CC3)CC[C@@]2(C(=O)N(C)C)C1	-1
OC(CCCN1CCC(O)(c2ccc(Cl)cc2)CC1)c1ccc(F)cc1 (centres undefined)	-55
SMILES	Tg IFNy HTS
CSc1ccc(C2c3[nH]c4ccccc4c3CCN2C(=O)c2ccc(C)cc2)cc1 (centres undefined)	34
Cn1cc(N2CC3(CCN(C(=O)c4ccncc4)C3)CC2=O)cn1 (centres undefined)	-8
COc1ccc2[nH]cc(CCNc3ccc(S(=O)(=O)C(C)C)nn3)c2c1	-113*
COc1ccc(C(=O)N(c2ccc(C)c(F)c2)C2(C(=O)NCc3ccccc3)CCN(C(C)=O)CC2)cc1	3
O=C(NCc1cccc(F)c1)c1cc2c(s1)CCN2C(=O)c1ccccc1	-82*
O=C(Cn1c(=O)cc(-c2nc(C3CC3)no2)c2ccccc21)NCc1ccc2c(c1)OCO2	50
c1cnc(NC2COC3(CCN(Cc4ccn[nH]4)CC3)C2)nc1 (centres undefined)	-3
CC(C)CN1C(=O)CCc2cc(NS(=O)(=O)c3ccc(F)c(Cl)c3)ccc21	-87*
COc1ccc(-c2nc(Nc3ccc(C)cc3)c3ccccc3n2)cc1	-43
CC1c2cccn2CCN1Cc1ccc(Sc2nncn2C)o1 (centres undefined)	3
C[C@@H]1CN([C@@H](C)CO)S(=O)(=O)c2ccc(C#CCC3CCCC3)cc2O[C@H]1CN(C)C(=O)c1cnccn1	-62
Nc1ccn([C@@H]2O[C@H](CO)[C@@H](O)[C@H]2O)c(=O)n1	11
Oc1ccc(Cl)cc1C1=NC2(CCNCC2)NC(c2ccccc2O)C1 (centres undefined)	-102*
COc1ccc(NC(=O)c2ccc(-n3c(C)ccc3C)cc2)c(OC)c1	14
Cc1ccc(-c2cc(-c3ccccc3)nc3sc4c(c23)CCCC4)cc1	33
Cc1ccc2c(Cl)cc(Cl)c(O)c2n1	-81*
O=c1c(Cl)c(Oc2ccccc2)cnn1-c1ccccc1	72
CC(=O)O[C@@H]1C[C@H]2C(C)(C)C(=O)C=C[C@]2(C)[C@H]2CC[C@@]3(C)[C@H](c4ccoc4)OC(=O)[C@H]4O[C@]43[C@@]21C	52
CCN(CC)C(=O)c1cc(=O)n(CC(=O)Nc2c(C)cccc2C)c2ccccc12	-3
O=C(CN1C(=O)CCc2cc(S(=O)(=O)N3CCCC3)ccc21)Nc1cccc(F)c1	-19
O=C(NCCc1ccc(Cl)cc1)C(c1ccccc1)c1ccccc1	-11
COc1ccccc1-c1ncc(CN2CCN3C(=O)CNC(=O)C3C2)s1 (centres undefined)	-37
CSc1nccc(-c2ccc(S(C)(=O)=O)cc2)n1	-4
Cn1cc(S(=O)(=O)NC(CCN2CCOCC2)c2ccccc2)c(=O)n(C)c1=O (centres undefined)	25
COCCN1C(=O)CCc2cc(NS(=O)(=O)c3ccc(C)c(F)c3)ccc21	-6
SMILES	Tg IFNy HTS
Cc1ccc(C2c3[nH]c4ccccc4c3CCN2C(=O)CCC2CCCC2)cc1 (centres undefined)	-67
CCOC(=O)Cn1nc2nnc(-c3ccc(F)cc3)c(-c3ccc(F)cc3)n2c1=O	-36
O=C(c1cc2cccnc2n(Cc2ccccc2)c1=O)N1CCCC1	52
CN(C)CCO[C@H]1CN(Cc2ccco2)[C@H]2COC[C@@H]12	66
COc1cc(CNC(=O)C2(C)CCN(C(=O)c3cccs3)CC2)cc(OC)c1	14
COc1cc(OC)nc(N2CC(c3cccnc3)C2)n1	4
Cc1ccc(/C=C2\C(=O)C3(C)CCC2C3(C)C)cc1 (centres undefined)	9
COC(=O)C1CC23C=CNC4CCC5(c6ccccc6NC15C2C)C43 (centres undefined)	-86*
CSCCCN(C)Cc1cc(-c2ccccc2)no1	-10
O=S(=O)(NCC1(c2ccccc2)CCCC1)c1cccnc1	-29
O=C1CS/C(=N\N2CCOCC2)N1Cc1ccccc1	9
Cc1ccc2[nH]cc(CCN3CC(C(=O)N4CCCCCC4)CC3=O)c2c1 (centres undefined)	144
Cn1c(=O)c2c(nc(Oc3ccccc3Br)n2C)n(C)c1=O	-75*
COc1ccccc1N1CCN([C@H]2CN(C(=O)CCC(C)C)C[C@@H]2O)CC1	-8
Cc1ccc(CNC(=O)c2ccc(-c3nc(CN4CCc5ccccc54)c(C)o3)cc2)cc1	72
CCn1c(=O)[nH]c2cc(Cl)c(Cl)cc21	-84*!
Cc1cc(C)c(S(=O)(=O)NCCc2csc(-c3ccc(F)cc3)n2)cc1C	14
COc1ccccc1C(=O)Nc1ccc(-c2nc(Cn3nc(C)cc3C)c(C)o2)cc1	-85*
